Most compounds without a hit are left out; they make up all but 9% or so of the library.
HP1b chromo inh: inhibitors of HP1-beta chromodomain binding to methylated histone tails; AID 540317; 390,000 tested, 0.56% active; AlphaScreen HP1-beta / biotin-H3K9me3 peptide binding; Potency, µM (series often up to 114 µM), for inactives: at the highest dose activity change, negative = inhibition, most hits filed as inhibitors; also: nearly all actives have a fitted effect of over 70% in size
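AlphaScreen: HP1-beta (50 nM) preformed 30 min with biotin-H3(1-18)K9me3 peptide (50 nM) in PBS pH 7.4, 0.01% Tween-20. Compound added for 30 min at RT, then streptavidin donor/nickel chelate acceptor beads (10 ug/mL) for 30 min.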
G9a inh: G9a (human) methyltransferase inhibition | G9a H3K9 monomethylation, AlphaScreen, 2 h | Potency, µM (highest dose often 102 µM), inactives show at the top dose activity, negative = inhibition, most hits filed as inhibitors | 350,000 tested, 8.8% active; also: % is scaled to controls: 0 for no effect and ±100 for the full control effect; nearly all actives have a fitted effect of over 75% in size
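Methyltransferase reactions run at room temperature for 2 h (20 nM enzyme, 500 nM biotin-H3K9 peptide, 20 uM SAM) after a 15 min compound preincubation; product detected by AlphaScreen beads and anti-H3K9me1 antibody.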
BAZ2B block: BAZ2B (human) inhibition. 360,000 tested, 4.4% active. AlphaScreen BAZ2B-H3K14Ac peptide displacement. Q9UIF8. Potency, µM (highest dose often 114 µM), inactives show at the top dose activity change, negative = inhibition, actives largely listed as inhibitors; also: % is scaled to controls: 0 for no effect and ±100 for the full control effect; nearly all actives have a fitted effect of over 60% in size
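BAZ2B (50 nM) with biotin-H3(5-23)K14Ac peptide (50 nM) in PBS pH 7.4, 0.01% Tween-20, preformed 30 min, then compound 30 min at room temperature; top concentration 110uM. AlphaScreen streptavidin donor/nickel chelate acceptor beads (10 ug/mL final), 20 min dark, signal read.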
JMJD2A Tudor: inhibitors of human JMJD2A Tudor domain; O75164; AlphaScreen JMJD2A-Tudor / H3K4me3 peptide binding; Potency, µM (titrated, usually from 114 µM), without a hit: at the top dose activity change, negative = inhibition, usual class: inhibitors; 390,000 tested, 4.4% active; AID 504339; also: % is scaled to controls: 0 for no effect and ±100 for the full control effect; nearly all actives have a fitted effect of over 50% in size
Target sequence (O75164 whole entry, looked up, the tested form may be a part): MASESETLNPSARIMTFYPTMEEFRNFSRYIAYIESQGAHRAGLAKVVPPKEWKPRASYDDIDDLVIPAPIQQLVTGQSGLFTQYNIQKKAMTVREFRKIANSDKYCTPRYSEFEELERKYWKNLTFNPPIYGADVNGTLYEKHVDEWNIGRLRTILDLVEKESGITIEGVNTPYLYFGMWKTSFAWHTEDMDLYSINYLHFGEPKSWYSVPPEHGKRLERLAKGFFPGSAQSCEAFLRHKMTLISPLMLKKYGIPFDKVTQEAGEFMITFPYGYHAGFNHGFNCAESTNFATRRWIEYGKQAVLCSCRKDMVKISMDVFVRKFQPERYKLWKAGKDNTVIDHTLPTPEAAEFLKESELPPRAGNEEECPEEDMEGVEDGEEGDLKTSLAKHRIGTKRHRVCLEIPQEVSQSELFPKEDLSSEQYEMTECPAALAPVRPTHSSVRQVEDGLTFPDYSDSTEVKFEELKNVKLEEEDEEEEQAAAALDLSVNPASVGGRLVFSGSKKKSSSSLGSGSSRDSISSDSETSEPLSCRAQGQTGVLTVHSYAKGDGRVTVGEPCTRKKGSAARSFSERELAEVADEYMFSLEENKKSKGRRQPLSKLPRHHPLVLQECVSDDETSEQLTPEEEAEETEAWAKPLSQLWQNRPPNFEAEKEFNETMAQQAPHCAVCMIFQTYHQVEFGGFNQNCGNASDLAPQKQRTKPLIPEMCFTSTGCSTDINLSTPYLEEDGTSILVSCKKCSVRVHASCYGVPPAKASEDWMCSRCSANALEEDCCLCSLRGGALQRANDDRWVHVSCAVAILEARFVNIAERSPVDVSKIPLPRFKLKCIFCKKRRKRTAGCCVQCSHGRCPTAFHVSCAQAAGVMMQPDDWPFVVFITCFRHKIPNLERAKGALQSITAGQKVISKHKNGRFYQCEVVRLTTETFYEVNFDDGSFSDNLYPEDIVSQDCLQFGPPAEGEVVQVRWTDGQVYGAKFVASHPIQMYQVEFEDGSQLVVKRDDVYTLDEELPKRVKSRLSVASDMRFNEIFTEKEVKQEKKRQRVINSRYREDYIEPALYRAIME
PLK1 PBD block: inhibitors of human PLK1 polo-box domain binding; P53350; AID 720504; Plk1 PBD binding of FITC phosphopeptide, fluorescence polarization; Potency, µM, for inactives: max response, negative = inhibition, actives largely listed as inhibitors; 360,000 tested, 2.8% active; also: series mostly up to about 57 µM; % is scaled to controls: 0 for no effect and ±100 for the full control effect; nearly all actives have a fitted effect of over 65% in size
ALOX12 inh: inhibitors of human 12S-lipoxygenase ALOX12. purified 12hLO, xylenol orange hydroperoxide absorbance. Potency, µM (titrated, usually from 108 µM), for the others: at the top dose activity change, negative = inhibition, actives largely listed as inhibitors. 580,000 tested, 1.1% active. AID 1671190; also: % is scaled to controls: 0 for no effect and ±100 for the full control effect
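Hydroperoxide product was detected by ferrous iron/xylenol orange as the 573 to 405 nm absorbance ratio. Arachidonic acid at 40 uM (final) was turned over for 30 min at room temperature by 150 nM human 12hLO, pH 7.0 Hepes buffer, after 15 min compound preincubation.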
Active calls of the source: *; ? = inconclusive; / = no result shown; [ ] = another dose, or the depositor's remark. Calls follow the shape of the dose curve; as a rule, active = well fitted curve in the direction sought with a large enough effect; inconclusive = small, poorly fitted or top-dose-only effect, or another doubt; inactive = no such curve, though single readings can be large; an effect the other way counts as inactive or inconclusive. Potency is read from the fitted curve at half-maximal effect.

SMILES	HP1b chromo inh	G9a inh	BAZ2B block	JMJD2A Tudor	PLK1 PBD block	ALOX12 inh
CC(=O)[C@@H]1[C@@H]2C(=O)N(Cc3ccccc3)C(=O)[C@@H]2C2c3ccccc3C=CN21 (some centres not stated)	-2%	2.8µM*	-30%	?	19µM*	-7%
CCOC(=O)CCP(=O)(O)C(O)c1ccccc1 (configuration not stated)	8%	18%[59 µM]	1%	50µM*	24µM*	-3%
COc1ccc(-c2csc(N(CC(C)C)C(=O)c3ccco3)n2)cc1	17%	5%[0.501 µM]	?	6%	-24%	-8%
Cc1cccc(C(=O)NCCCNC(=O)c2ccc(C)nc2)c1	33%	16%	5%	-10%	-10%	12%
CC(=O)c1sc2nc(CSc3nncn3C)[nH]c(=O)c2c1C	0%	-50%	-31%	-10%	-16%	-22%
Cc1ccc(S(=O)(=O)N(C(=O)c2ccncc2)c2ccc(OC(=O)c3ccncc3)c3ccccc23)c(C)c1	?	1.6µM*	?	?	13µM*	/
Cc1ccc(NC2=C(N3CCOCC3)C(=O)c3ccccc3C2=O)cc1	13µM*	?	14µM*	14µM*	-13%	?
Cc1nc(SCC(=O)N2CCNC2=O)c(C#N)c(C)c1C	/	/	/	/	-1%	8%
COc1ccccc1CCC(=O)N1CCN(S(=O)(=O)c2cc(C(F)(F)F)ccc2Cl)CC1	37%	8.9µM*	0%	-15%	-4%	?
COc1ccc(C(=O)N2CCN(C(=O)c3ccco3)CC2)cc1	12%	-8%[59 µM]	4%	-7%	-10%	0%
CC(C)(C)C(=O)Nc1sc2c(c1C(=O)Nc1ccccn1)CCCC2	12%	-9%	6%	45µM*	27µM*	0%
CN(CC(=O)Nc1ccc(C#N)cc1)CC(=O)Nc1ccc(N2CCOCC2)cc1	-7%	?	11%	40µM*	-7%	-15%
Cn1cc(CN2Cc3c(cc(N4CCOCC4)nc3-c3cccc(F)c3)C2=O)cn1	/	/	/	/	/	-4%[176 µM]
O=C(c1ccco1)N(Cc1ccc(Cl)cc1)Cc1ccco1	32%	32µM*	?	-5%	0%	-23%
Fc1ccc(NC(=S)NCc2cccnc2)cc1	39%	10%	-21%	-8%	-14%	-1%
CCC(C)Nc1nc(N)c([N+](=O)[O-])c(NC2CCCCC2)n1 (configuration not stated)	30%	-20%[2.33 µM]	2%	-10%	-10%	5%
CC(C)NC(=O)C(=O)NC1CCCCCC1	16%	7%	7%	10%	1%	?
COc1ccccc1OCC(=O)Nc1ccc(N2CCOCC2)cc1N1CCOCC1	8%	?	-8%	89µM*	2%	?
COc1cccc(CN(C)C(=O)CC[C@H]2O[C@@H](n3ccc(=O)[nH]c3=O)[C@H](O)[C@@H]2O)c1	/	/	/	/	3%	-17%
CCOCc1nc(C2CCCN(C(=O)Cc3c(C)noc3C)C2)no1 (configuration not stated)	/	/	/	/	/	3%
N#CC1=C(N)Nc2nc3ccccc3n2C1c1ccc(F)cc1 (configuration not stated)	0%	19%[59 µM]	-3%	-12%	-9%	63%
Fc1ccccc1COc1ccccc1/C=N/Nc1nc(N2CCCC2)nc(N2CCCC2)n1	19%	18%[59 µM]	-12%	-9%	-2%	2%
CCN(Cc1ccccc1)C(=O)/C=C/c1ccccc1[N+](=O)[O-]	40%	-47%	89µM*	-21%	-9%	-1%
CCCC(CCC)c1nc2ccncc2[nH]1	?	50µM*	?	?	-6%	-18%
Cc1c(N=c2scc(-c3ccccc3)n2CCO)c(=O)n(-c2ccccc2)n1C	27%	?	-12%	-22%	-11%	-2%
